From the supplement of paper PMC12067093, “Discovery and optimisation of a covalent ligand for TRIM25 and its application to targeted protein ubiquitination” (Chemical Science, 2025)
The full data set covers some 21,000 targets. This sample favours those with the largest changes.

Compound: Cc1cc(ccc1-c1ccccc1)C(=O)N1CCCN(CC1)C(=O)CCl [compound 10]
Experiment: probe-labelled cysteine peptide fold change vs DMSO (competition) (log2 fold change); higher = less target engagement (more negative = stronger competition)
Conditions: THP-1, incubation time: 4 h
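Also: competitive profiling in live THP-1 cells: cysteine peptides tagged with an iodoacetamide desthiobiotin (IA-DTB) probe, intensity after compound treatment relative to DMSO-treated cells.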

Row | Target | probe-labelled cysteine peptide fold change (10 µM) | probe-labelled cysteine peptide fold change (50 µM)
1 | MTHFD1_P11586_236_GEWIKPGAIVIDCGINYVPDDK (UniProt P11586) | 0.183 | 0.298
2 | MRPL44_Q9H9J2_96_TAFVNSCYIK (UniProt Q9H9J2) | -0.0364 | -0.21
3 | MIS18A_Q9NYP9_85_AQLEEEAAAAEERPLVFLCSGCR (UniProt Q9NYP9) | 0.00435 | -0.0262
4 | MSH6_P52701_687_SELALSALGGCVFYLK (UniProt P52701) | 0.05 | 0.296
5 | MMS19_Q96T76_750_ELLELSCCHSCPFSSTAAAK (UniProt Q96T76) | -0.103 | -1.11
6 | MSTO1_Q9BUK6_232_LHFYVEECDYLQGFQILCDLHDGFSGVGAK (UniProt Q9BUK6) | 0.444 | 1.33
7 | MMS19_Q96T76_331_REVFQTASERVEAEGLAALHSLTACLSR (UniProt Q96T76) | -0.452 | 0.0397
8 | LUC7L3_O95232_40+43_YYLCGFCPAELFTNTR (UniProt O95232) | 0.232 | -0.733
9 | MDN1_Q9NU22_3195_ELLCQLLTSLHHFVGEGESK (UniProt Q9NU22) | -0.696 | -1.2
10 | LPP_Q93052_524_SLDGIPFTVDAGGLIHCIEDFHKK (UniProt Q93052) | -0.0384 | -0.452
11 | LRCH3_Q96II8_148_NQLSTLPVHLCNLPLK (UniProt Q96II8) | 0.138 | 0.0632
12 | MAP2K6_P52564_216_TIDAGCK (UniProt P52564) | -0.048 | 0.239
13 | MED1_Q15648_135_VAHHGENPVSCPELVQQLR (UniProt Q15648) | -0.0375 | -0.395
14 | MRPL37_Q9BZE1_104_DQACYIFHHR (UniProt Q9BZE1) | 0.0327 | -0.253
15 | LIMS1_P48059_193_MGVPICGACR (UniProt P48059) | -0.104 | -0.269
16 | MTMR10_Q9NXD2_70_LICSNFK (UniProt Q9NXD2) | -0.125 | -0.103
17 | LRRC8A_Q8IWT6_768+776_GNRLECLPVELGECPLLK (UniProt Q8IWT6) | -0.106 | -0.0226
18 | MCM2_P49736_406_DAILLADLVDSCK (UniProt P49736) | -0.0605 | 0.3
19 | LUC7L3_O95232_58_SDLGPCEK (UniProt O95232) | -0.112 | -0.363
20 | MMTAG2_Q9BU76_103_EDFAEVCKR (UniProt Q9BU76) | -0.168 | -0.321

Row | Target | probe-labelled cysteine peptide fold change (10 µM) | probe-labelled cysteine peptide fold change (50 µM)
21 | MCM2_P49736_223_ISDMCK (UniProt P49736) | -0.124 | -0.178
22 | LSM2_Q9Y333_26_DVVVELKNDLSICGTLHSVDQYLNIK (UniProt Q9Y333) | 0.0504 | -0.543
23 | MYADM_Q96S97_279_SRDVSCSR (UniProt Q96S97) | 1.07 | 1.22
24 | LYST_Q99698_2223_SEDDSPGDESCPR (UniProt Q99698) | -0.367 | -1.41
25 | MDN1_Q9NU22_3308_MDRLDNLTCHLLK (UniProt Q9NU22) | -0.00667 | -0.264
26 | LRRC40_Q9H9A6_227_HLDCNSNLLETIPPELAGMESLELLYLRR (UniProt Q9H9A6) | -0.229 | -0.459
27 | MPC2_O95563_54_WGLVCAGLADMARPAEK (UniProt O95563) | -0.141 | -1.31
28 | LIG3_P49916_929_KAADETLCQTK (UniProt P49916) | -0.152 | -1.24
29 | LTA4H_P09960_8_PEIVDTCSLASPASVCR (UniProt P09960) | -0.129 | -0.324
30 | MEFV_O15553_375_KSPGSLSPQPLPQCK (UniProt O15553) | -0.229 | -1.2
31 | LGALS3_P17931_173_VIVCNTK (UniProt P17931) | 0.0884 | -0.00184
32 | M6PR_P20645_145_AVVMISCNR (UniProt P20645) | -0.268 | -0.155
33 | LIMD1_Q9UGP4_401_LSPTSLVHPVMSTLPELSCK (UniProt Q9UGP4) | -0.0884 | -0.436
34 | MAP2K2_P36507_384_SEVEEVDFAGWLCK (UniProt P36507) | 0.0856 | 0.0969
35 | LRRK2_Q5S007_1187_FSCIPEAILNLPHLR (UniProt Q5S007) | -0.0375 | -0.109
36 | LRP1_Q07954_3021_GGDPHSCK (UniProt Q07954) | -0.193 | -0.308
37 | MRC2_Q9UBG0_201_YDNQWFHGCTSTGR (UniProt Q9UBG0) | -2.14 | -2.04
38 | MAP4K1_Q92918_335_SSSLGIPDADCCR (UniProt Q92918) | -0.294 | -1.09
39 | MDN1_Q9NU22_2158_CLGEGGK (UniProt Q9NU22) | -0.171 | -1.54
